Bioassay records from PubChem BioAssay.
ALDH1A1 inh: inhibitors of human aldehyde dehydrogenase 1A1. P00352. Purified ALDH1A1, NADH fluorescence, propionaldehyde substrate. Potency, µM (titrated, usually from 75.3 µM), actives largely listed as inhibitors. 220,000 compounds, 7.3% hits. AID 1030; active = well fitted inhibition curve with a large enough effect, not every such curve was filed as active; inconclusive = small, poorly fitted or top-dose-only effect, or another doubt; inactive = no such curve, though single readings can be large or run the other way
IMPase cell inh: IMPase inhibition in cells; AID 901; CHO-M1 cells, IP1 accumulation, HTRF TR-FRET ratio; P97697; 120,000 tested, under 10 active; inhibition (IP1 accumulation), % at 46.1 µM; active = well fitted curve in the direction sought with a large enough effect in the signal ratio, not every such curve was filed as active; inconclusive = small, poorly fitted or top-dose-only effect, or a change in a side signal; inactive = no such curve, though single readings can be large or run the other way; the % refers to the signal ratio;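 also: cells stimulated with carbachol in lithium chloride buffer; higher means more IMPase inhibition seen as more IP1 and lower FRET ratio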
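Seeded CHO-M1 cells were dosed with compound at up to 46 uM, stimulated with carbachol for 30 min, then lysed in IP-One detection reagents. Higher IP1 lowers the TR-FRET signal.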
NPSR antag: antagonists of human neuropeptide S receptor cAMP signaling. Q6W5P4. CHO-NPSR cells, cAMP TR-FRET, antagonist mode. Potency, µM (titrated, usually from 38.3 µM), actives largely listed as inhibitors. 220,000 compounds, 1% hits. AID 1461; also: nearly all actives have a fitted effect of over 50% in size
IMPase Li inh: cell-permeable IMPase inhibitors with lithium potentiation. CHO-M1 cells, IP1 TR-FRET (IP-One), carbachol + lithium. Potency, µM (highest dose often 59.4 µM), hits mostly inhibitors. 210,000 compounds, 0.35% hits;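 also: IP1 builds up when IMPase is blocked and the TR-FRET signal falls; nearly all actives have a fitted effect of over 50% in size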
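CHO cells stably expressing M1 receptor (2000/well) were cultured 16–30 h, then exposed to compounds with a small lithium addition for 30 min at 37C. IP1 was measured by TR-FRET competition; AC50 from Hill fits.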
HPGD block: inhibitors of human 15-hydroxyprostaglandin dehydrogenase (HPGD); P15428; purified HPGD, NADH fluorescence kinetic, PGE2 substrate; Potency, µM, usual class: inhibitors; 150,000 compounds, 4.3% hits; AID 894; active = well fitted inhibition curve with a large enough effect, not every such curve was filed as active; inconclusive = small, poorly fitted or top-dose-only effect, or another doubt; inactive = no such curve, though single readings can be large or run the other way
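NADH formation kinetics: reaction with 30 uM PGE2 and 1 mM NAD+ (final), 20 nM enzyme, Tris-HCl pH 8 with Tween 20, after 15 min compound preincubation at room temperature. Fluorescence change, last versus first of five reads.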
12-hLO inh: 12-hLO (ALOX12) enzyme inhibition; purified 12-hLO, xylenol orange hydroperoxide absorbance; Potency, µM (series often up to 57.1 µM), most hits filed as inhibitors; 150,000 compounds, 0.12% hits; P18054; AID 1452; also: nearly all actives have a fitted effect of over 55% in size
Target sequence (P18054 whole entry, looked up): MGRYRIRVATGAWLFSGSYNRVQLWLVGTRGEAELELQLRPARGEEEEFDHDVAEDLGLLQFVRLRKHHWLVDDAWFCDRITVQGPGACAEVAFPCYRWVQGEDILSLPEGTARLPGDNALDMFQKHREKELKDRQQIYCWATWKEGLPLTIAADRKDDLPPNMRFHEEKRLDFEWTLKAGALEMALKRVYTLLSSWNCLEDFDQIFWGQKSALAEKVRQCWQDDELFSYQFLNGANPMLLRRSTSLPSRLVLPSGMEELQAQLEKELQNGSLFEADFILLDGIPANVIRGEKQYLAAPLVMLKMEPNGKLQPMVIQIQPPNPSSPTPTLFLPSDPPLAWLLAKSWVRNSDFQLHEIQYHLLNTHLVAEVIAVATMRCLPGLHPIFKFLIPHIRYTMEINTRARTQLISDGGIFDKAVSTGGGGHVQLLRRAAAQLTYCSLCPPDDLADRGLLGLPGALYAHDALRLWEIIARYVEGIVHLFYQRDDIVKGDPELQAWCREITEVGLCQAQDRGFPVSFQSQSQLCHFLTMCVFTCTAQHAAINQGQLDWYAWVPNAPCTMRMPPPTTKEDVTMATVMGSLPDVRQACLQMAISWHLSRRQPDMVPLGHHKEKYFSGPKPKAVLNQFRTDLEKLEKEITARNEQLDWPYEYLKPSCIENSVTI
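Purified human 12hLO (150 nM), preincubated 15 min with compound, then 40 uM arachidonic acid for 30 min, room temperature, Hepes pH 7.0 with 0.01% Triton X-100. Hydroperoxide detected by ferrous iron/xylenol orange; 573/405 nm absorbance ratio gives reaction progress.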
Large screens that a line does not name were inactive. Only some compounds are listed: those with a hit (about 8.9% of all), similar ones and a draw of the others. Unless noted, calls follow the shape of the dose curve; as a rule, active = well fitted curve in the direction sought with a large enough effect; inconclusive = small, poorly fitted or top-dose-only effect, or another doubt; inactive = no such curve, though single readings can be large; an effect the other way counts as inactive or inconclusive.

O=C(Nc1ccccc1)N(O)c1ccc(Cl)cc1	ALDH1A1 inh 1µM
CC(=O)c1sc(NC(=O)CCOc2ccccc2)nc1C	ALDH1A1 inh inconclusive (no result: IMPase cell inh, HPGD block, 12-hLO inh)
Cc1cccc(C)c1NC(=O)CCCCCC1NC(=O)NC1C (centres undefined)	none (no result: IMPase cell inh, HPGD block, 12-hLO inh)
Cc1cc(C)cc(NC(=S)NCc2ccncc2)c1	none (no result: IMPase cell inh, HPGD block, 12-hLO inh)
Cc1sc(NC(=O)c2ccc(F)cc2)c(CN2CCCCCC2)c1C	ALDH1A1 inh 10µM (no result: IMPase cell inh)
COc1ccc(NC(=O)c2cc(-c3ccccc3)oc2C)cc1	ALDH1A1 inh inconclusive, HPGD block 22µM (no result: IMPase cell inh)
CCN(CC)S(=O)(=O)c1ccc(C(=O)Oc2coc(CSc3nc(C)cc(C)n3)cc2=O)cc1	none (no result: IMPase cell inh)
CCCCn1c(=O)c2c(c3ccccc31)OCC(=O)N2	ALDH1A1 inh 20µM
CN1CCN(C2=Cc3ccccc3Sc3cc(F)c(Cl)cc32)CC1	ALDH1A1 inh 5.62µM, NPSR antag inconclusive, HPGD block 28.2µM
CC(=O)Nc1ccc(NC(=O)C(C)N2CCN(S(=O)(=O)c3ccc(C)cc3)CC2)cc1 (centres undefined)	none (no result: IMPase cell inh, HPGD block, 12-hLO inh)
Cc1ccc(-n2ncc3c(NCc4ccco4)ncnc32)c(C)c1	HPGD block 3.5µM
Oc1ccc(N2CCN(c3ncnc4sc(-c5ccccc5)cc34)CC2)cc1	ALDH1A1 inh 25µM (no result: IMPase cell inh, HPGD block, 12-hLO inh)
COc1cccc(C(=O)N/N=C2\SCC(=O)N2Cc2ccc3c(c2)OCO3)c1	none
CCc1c(C)sc(NC(=O)c2ccco2)c1C(=O)N1CCOCC1	ALDH1A1 inh 22µM, HPGD block inconclusive
c1cncc(-c2nccc(NCc3cccs3)n2)c1	ALDH1A1 inh 11µM (no result: IMPase cell inh, NPSR antag, HPGD block, 12-hLO inh)
COc1cccc(NC(=O)CC2S/C(=N\S(=O)(=O)c3ccccc3)N(c3ccccc3)C2=O)c1 (centres undefined)	ALDH1A1 inh 20µM (no result: IMPase cell inh)
CCN(Cc1ccccc1)S(=O)(=O)c1ccc2c(c1)NC(=O)CC(=O)N2	ALDH1A1 inh 14µM (no result: IMPase cell inh, HPGD block, 12-hLO inh)
C=CCN(CC=C)S(=O)(=O)c1ccc(NC(=S)NC(=O)/C=C/c2cccc3ccccc23)cc1	ALDH1A1 inh inconclusive, HPGD block inconclusive
O=C1Cc2ccccc2N1c1ccccc1	HPGD block 35µM
CNC(=O)c1c(N)sc2c1CCCCC2	ALDH1A1 inh 25µM, HPGD block 32µM
CCOC(=O)c1ccc2c(c1)N(Cc1ccccc1C)C(=O)c1ccccc1S2=O (centres undefined)	none
C=CCOC(=O)C1=C(C)OC(N)=C(C#N)C1c1ccoc1 (centres undefined)	none
CCOC(=O)CNC(=O)C1c2cc(OC)c(OC)cc2C(=O)N(C)C1c1ccccc1F (centres undefined)	ALDH1A1 inh inconclusive, IMPase cell inh inconclusive
CC(NC(=S)Nc1ccc([N+](=O)[O-])cc1)c1ccncc1 (centres undefined)	ALDH1A1 inh 20µM (no result: IMPase cell inh, HPGD block, 12-hLO inh)
S=C(c1nc2ccccc2[nH]1)N1CCOCC1	ALDH1A1 inh 13µM, HPGD block inconclusive
Cc1ccc(NC(=O)CSc2ccc(-c3ccco3)nn2)c(C)c1	ALDH1A1 inh inconclusive (no result: IMPase cell inh, HPGD block, 12-hLO inh)
CCCc1nc(SCC(=O)N2CCC(Cc3ccccc3)CC2)c2c(=O)n(C)c(=O)n(C)c2n1	ALDH1A1 inh 18µM, NPSR antag inconclusive
CN1CCN(C2=Cc3ccccc3Sc3cc(F)c(F)cc32)CC1	NPSR antag inconclusive, HPGD block 25.1µM
COCCn1c(SCCCc2ccccc2)nc2c1c(=O)[nH]c(=O)n2C	ALDH1A1 inh 20µM (no result: IMPase Li inh, HPGD block)
Cc1nn(-c2ccccc2)c(C)c1CCC(=O)O	none
Cc1oc(-c2ccccc2)cc1C(=O)Nc1ccc2ccccc2c1	ALDH1A1 inh 32µM, HPGD block inconclusive, 12-hLO inh inconclusive
CCCCCn1c(SCCc2ccccc2)nc2c1c(=O)[nH]c(=O)n2C	ALDH1A1 inh inconclusive
CC(=O)Nc1nc(C)c(S(N)(=O)=O)s1	none
c1cncc(-c2nn3c(Cn4cnc5ccccc54)nnc3s2)c1	ALDH1A1 inh 1µM, HPGD block 3.2µM
O=C(c1cc(-c2ccccc2O)on1)N1CCc2ccccc2C1	ALDH1A1 inh inconclusive, HPGD block inconclusive
COc1cc2c(cc1OC)C(CSc1ccccc1C(=O)O)=NC(C)(C)C2	ALDH1A1 inh inconclusive (no result: IMPase cell inh, HPGD block, 12-hLO inh)
CCOc1ccc(C2C(C(=O)c3ccc(C)o3)=C(O)C(=O)N2CCCN(CC)CC)cc1 (centres undefined)	none (no result: ALDH1A1 inh, IMPase cell inh, IMPase Li inh, HPGD block, 12-hLO inh)
O=C(CSc1nc2ccccc2s1)NCCOc1ccccc1	none
Cc1[nH]c2ccccc2c1/C=C/c1nc2ccccc2c(=O)n1-c1cccc([N+](=O)[O-])c1	none (no result: IMPase cell inh)
Cc1ccc(NC(=O)Cn2c(O)c(N=NC(N)=O)c3ccccc32)cc1	none (no result: ALDH1A1 inh, IMPase cell inh, IMPase Li inh, HPGD block, 12-hLO inh)
